Measurements from PubChem BioAssay AID2685 (National Center for Advancing Translational Sciences (NCATS), 2010).
The whole screen tested about 320,000 compounds, of which about 2,100 (0.66%) were called active. Roughly 53% stayed inconclusive and do not appear here. Calls come from the whole dose curve; as a rule, active = well fitted inhibition curve with a large enough effect in the signal ratio, with a control signal flat (not every such curve was filed as active); inconclusive = small, poorly fitted or top-dose-only effect, or effect the other way, or a change in a side signal; inactive = flat fitted curve, though single readings scatter; the % refers to the signal ratio. The entries come from a sample that favours actives as a whole.

test: qHTS Assay for Lipid Storage Modulators in Drosophila S3 Cells; conditions: BODIPY lipid droplet fluorescence, 18-24 h, cells fed with added oleic acid; cell number change: measured here: cell count max response; series mostly up to 46.1 µM;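 for cell number change: cells counted by Cell Tracker Red CMTPX staining in the red channel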
In short: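 Laser-scanning cytometry quantifies lipid droplet accumulation (500–530 nm total intensity; droplet/cell object ratio) in oleic acid-fed (400 uM added) Drosophila S3 cells treated with a concentration series. 20 uM Triacsin C defined 100% inhibition.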
Potency is the fitted concentration of half-maximal effect.

Row | SMILES | Potency | cell number change [%]
1 | CCOc1ccc(NC(=O)C2CCC(CNc3c(N4CCCCC4)c(=O)c3=O)CC2)cc1 (configuration not stated) | inactive | 
2 | CCCNc1nc2ccccc2c(=O)[nH]1 | inactive | -7.59
3 | Cc1ccc(NC(=O)CCC(=O)Nc2ccc(C)cc2)cc1 | inactive | -16.8
4 | CCCc1nnc(NC(=O)CSc2nc3ccccc3[nH]2)s1 | inactive | -1.76
5 | O=C(Nc1ccccc1C(=O)OC1CCOC1=O)c1ccco1 (configuration not stated) | inactive | 2.86
6 | Cc1ccc(/C=C2/SC(=S)N(CCC(=O)N3CCN(C)CC3)C2=O)cc1 | inactive | 1.31
7 | COc1cccc2cc(C(=O)OCc3ccccc3)c(=O)oc12 | 1.46 µM (active) | -24.9
8 | CNc1ccccc1C(C)(C)c1cc(-c2cccc(Br)c2)no1 | 1.46 µM (active) | -5.11
9 | CS(=O)(=O)N1CCC(C(=O)NCC2CCCO2)CC1 (configuration not stated) | 2.31 µM (active) | -2.74
10 | Cc1cccc(CNC(=O)c2cc(S(=O)(=O)N3CCOCC3)cn2C)c1 | inactive | 14.6
11 | N#Cc1c(-c2ccc3c(c2)OCO3)cc[nH]c1=O | inactive | 17.2
12 | COc1cc(S(=O)(=O)NCc2ccccc2)ccc1Br | inactive | 5.28
13 | CCOC(=O)N1CCc2c(sc3nc(SC(C)C)n(N)c(=O)c23)C1 | inactive | -1.6
14 | O=C(O)c1ccc(NC(=O)c2cn(-c3ccccc3)nc2-c2cccc(Cl)c2)cc1 | inactive | 4.66
15 | CCOC(=O)CC1=NS(=O)(=O)c2ccccc2N1 | inactive | 8.13
16 | O=C(CCn1nnc2ccccc21)OCC(=O)c1ccc([N+](=O)[O-])cc1 | 0.731 µM (active) | 5.65
17 | Cc1cccc(NC(=O)CS(=O)(=O)c2cn(C)c3ccccc23)c1C | inactive | 
18 | O=C(Nc1nc2ccccc2s1)C1CC(=O)N(c2ccc(Br)cc2)C1 (configuration not stated) | inactive | 1.03
19 | O=C(c1ccc(F)cc1)C1CCN(C(=O)Nc2ccc(F)cc2F)CC1 | inactive | 14.5
20 | CC(=O)Nc1ccc(S(=O)(=O)Nc2nccc(C3Cc4ccccc4C(=O)O3)n2)cc1 (configuration not stated) | 14.6 µM (active) | -1.08
21 | COC(=O)/C=C1\SC(=NC(=O)c2cccc(Cl)c2)NC1=O | inactive | -23.4
22 | CCN(CC)C(=O)c1[nH]cnc1C(=O)N[C@@H](CC(C)C)C(=O)OCc1ccccc1 | inactive | -10.8
23 | CCO[C@@H]1OC(C(=O)N2CCN(Cc3ccc4c(c3)OCO4)CC2)=C[C@H](c2ccc3c(c2)OCO3)[C@H]1CCCO | inactive | 
24 | CCc1cccc(NC(=S)N(CCN(C)C)C(C)c2ccncc2)c1 (configuration not stated) | inactive | -2.18
25 | O=C(CN1C(=O)COc2ccccc21)N1CCCc2ccccc21 | inactive | 11.3
